Here are results for 31 molecules from article PMC9911399, “Two distinct binding modes provide the RNA-binding protein RbFox with extraordinary sequence specificity”.

Positions count from the first letter of the chain named. Whole data set: some 16,000 sequences, median “ka relative to ugcaugu” near 0.0091, cut for the highest 2% near 0.032. This is one part of a sample in which the highest values are shown more often than they occur.

The labels stand for the following.
B1: UCAAACU (DNA:RNA)
RNA: GGGAGACCGGAAUUCAGAUUGUCCUCAAACUUUAAAUCCCGUCGUAGCCACCA
DNA 1: CAATCTGAATTCCGGTCTCCC
DNA 2: TGGTGGCTACGACGGGATT
B2: AUUAGUA (DNA:RNA)
RNA: B1 RNA with U25A, C26U, A27U, A29G, C30U, U31A
DNA 1: CAATCTGAATTCCGGTCTCCC
DNA 2: TGGTGGCTACGACGGGATT
B3: CGGAAGU (DNA:RNA)
RNA: B1 RNA with U25C, C26G, A27G, C30G
DNA 1: CAATCTGAATTCCGGTCTCCC
DNA 2: TGGTGGCTACGACGGGATT
B4: UCUUCCA (DNA:RNA)
RNA: B1 RNA with A27U, A28U, A29C, U31A
DNA 1: CAATCTGAATTCCGGTCTCCC
DNA 2: TGGTGGCTACGACGGGATT
B5: GCCCCUG (DNA:RNA)
RNA: B1 RNA with U25G, A27C, A28C, A29C, C30U, U31G
DNA 1: CAATCTGAATTCCGGTCTCCC
DNA 2: TGGTGGCTACGACGGGATT
B6: GCCUUGC (DNA:RNA)
RNA: B1 RNA with U25G, A27C, A28U, A29U, C30G, U31C
DNA 1: CAATCTGAATTCCGGTCTCCC
DNA 2: TGGTGGCTACGACGGGATT
B7: CCGCCUG (DNA:RNA)
RNA: B1 RNA with U25C, A27G, A28C, A29C, C30U, U31G
DNA 1: CAATCTGAATTCCGGTCTCCC
DNA 2: TGGTGGCTACGACGGGATT
B8: GCCCGCU (DNA:RNA)
RNA: B1 RNA with U25G, A27C, A28C, A29G
DNA 1: CAATCTGAATTCCGGTCTCCC
DNA 2: TGGTGGCTACGACGGGATT
B9: GCUGCUU (DNA:RNA)
RNA: B1 RNA with U25G, A27U, A28G, A29C, C30U
DNA 1: CAATCTGAATTCCGGTCTCCC
DNA 2: TGGTGGCTACGACGGGATT
B10: GCUUGCC (DNA:RNA)
RNA: B1 RNA with U25G, A27U, A28U, A29G, U31C
DNA 1: CAATCTGAATTCCGGTCTCCC
DNA 2: TGGTGGCTACGACGGGATT
B11: GCCUGUG (DNA:RNA)
RNA: B1 RNA with U25G, A27C, A28U, A29G, C30U, U31G
DNA 1: CAATCTGAATTCCGGTCTCCC
DNA 2: TGGTGGCTACGACGGGATT
B12: CGCCUUG (DNA:RNA)
RNA: GGGAGACCGGAAUUCAGAUUGUCCCGCCUUGUUAAAUCCCGUCGUAGCCACCA
DNA 1: CAATCTGAATTCCGGTCTCCC
DNA 2: TGGTGGCTACGACGGGATT
B13: CGCCUGC (DNA:RNA)
RNA: B12 RNA with U30G, G31C
DNA 1: CAATCTGAATTCCGGTCTCCC
DNA 2: TGGTGGCTACGACGGGATT
B14: GCCUGUC (DNA:RNA)
RNA: B12 RNA with C25G, G26C, C28U, U29G, G31C
DNA 1: CAATCTGAATTCCGGTCTCCC
DNA 2: TGGTGGCTACGACGGGATT
B15: GCCUGCU (DNA:RNA)
RNA: B1 RNA with U25G, A27C, A28U, A29G
DNA 1: CAATCTGAATTCCGGTCTCCC
DNA 2: TGGTGGCTACGACGGGATT
B16: GCCCUGC (DNA:RNA)
RNA: B12 RNA with C25G, G26C, U30G, G31C
DNA 1: CAATCTGAATTCCGGTCTCCC
DNA 2: TGGTGGCTACGACGGGATT
B17: CAACUCA (DNA:RNA)
RNA: B12 RNA with G26A, C27A, U30C, G31A
DNA 1: CAATCTGAATTCCGGTCTCCC
DNA 2: TGGTGGCTACGACGGGATT
B18: GAUCAAG (DNA:RNA)
RNA: B12 RNA with C25G, G26A, C27U, U29A, U30A
DNA 1: CAATCTGAATTCCGGTCTCCC
DNA 2: TGGTGGCTACGACGGGATT
B19: CAUAUGA (DNA:RNA)
RNA: B12 RNA with G26A, C27U, C28A, U30G, G31A
DNA 1: CAATCTGAATTCCGGTCTCCC
DNA 2: TGGTGGCTACGACGGGATT
B20: ACAUCGA (DNA:RNA)
RNA: B1 RNA with U25A, A28U, A29C, C30G, U31A
DNA 1: CAATCTGAATTCCGGTCTCCC
DNA 2: TGGTGGCTACGACGGGATT
B21: AUUACAG (DNA:RNA)
RNA: B12 RNA with C25A, G26U, C27U, C28A, U29C, U30A
DNA 1: CAATCTGAATTCCGGTCTCCC
DNA 2: TGGTGGCTACGACGGGATT
B22: GUCGCUU (DNA:RNA)
RNA: B12 RNA with C25G, G26U, C28G, U29C, G31U
DNA 1: CAATCTGAATTCCGGTCTCCC
DNA 2: TGGTGGCTACGACGGGATT
B23: GCCUGCA (DNA:RNA)
RNA: B1 RNA with U25G, A27C, A28U, A29G, U31A
DNA 1: CAATCTGAATTCCGGTCTCCC
DNA 2: TGGTGGCTACGACGGGATT
B24: CGCUGCA (DNA:RNA)
RNA: B12 RNA with C28U, U29G, U30C, G31A
DNA 1: CAATCTGAATTCCGGTCTCCC
DNA 2: TGGTGGCTACGACGGGATT
B25: GUCCGCC (DNA:RNA)
RNA: B12 RNA with C25G, G26U, U29G, U30C, G31C
DNA 1: CAATCTGAATTCCGGTCTCCC
DNA 2: TGGTGGCTACGACGGGATT
B26: GCCUGCG (DNA:RNA)
RNA: B12 RNA with C25G, G26C, C28U, U29G, U30C
DNA 1: CAATCTGAATTCCGGTCTCCC
DNA 2: TGGTGGCTACGACGGGATT
B27: GCCUGCC (DNA:RNA)
RNA: B1 RNA with U25G, A27C, A28U, A29G, U31C
DNA 1: CAATCTGAATTCCGGTCTCCC
DNA 2: TGGTGGCTACGACGGGATT
B28: ACCUGCA (DNA:RNA)
RNA: B1 RNA with U25A, A27C, A28U, A29G, U31A
DNA 1: CAATCTGAATTCCGGTCTCCC
DNA 2: TGGTGGCTACGACGGGATT
B29: CUGUAGC (DNA:RNA)
RNA: B12 RNA with G26U, C27G, C28U, U29A, U30G, G31C
DNA 1: CAATCTGAATTCCGGTCTCCC
DNA 2: TGGTGGCTACGACGGGATT
B30: CGCACUC (DNA:RNA)
RNA: B12 RNA with C28A, U29C, G31C
DNA 1: CAATCTGAATTCCGGTCTCCC
DNA 2: TGGTGGCTACGACGGGATT
B31: AAGUAUU (DNA:RNA)
RNA: B1 RNA with U25A, C26A, A27G, A28U, C30U
DNA 1: CAATCTGAATTCCGGTCTCCC
DNA 2: TGGTGGCTACGACGGGATT

The target in this assay is T1, RBFOX1 RRM (Homo sapiens, UniProt Q9NWB1 109-208).
T1 sequence: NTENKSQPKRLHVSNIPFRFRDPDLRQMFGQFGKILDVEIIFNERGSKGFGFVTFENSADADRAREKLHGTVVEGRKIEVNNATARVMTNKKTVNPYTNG
The assay is described as follows: EMSA; HiTS-Eq, 1 nM pool, 10 min; buffer printed only for the single-RNA assays: 10 mM Tris pH 7.5, 150 mM NaCl, 3.4 mM EDTA, 0.001% NP-40, 30 C. The note with it: tags: His6 N-terminal (pET28a); label: 5' 32P. In a few lines:
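Purified RbFox RRM (wild type or mutant) was equilibrated for 10 min in 50 µL with 1 nM of a 5′-radiolabelled pool of RNA with 7 randomized nucleotides, its flanks annealed to DNA oligonucleotides, across increasing protein concentrations. Free RNA was separated by 8% native PAGE, excised, reverse-transcribed, PCR-barcoded and sequenced on an Illumina HiSeq 2500. Relative association constants came from read-count changes of each variant against the control reaction, normalised to the cognate motif.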
For the molecule B1, the binding signal was 0.00177 KA relative to UGCAUGU.
The value for B2 was 0.00672 KA relative to UGCAUGU; that for B3 was 0.0236 KA relative to UGCAUGU; that for B4 was 0.00385 KA relative to UGCAUGU.
The value for B5 was 0.016 KA relative to UGCAUGU.
The result for B6 reads 0.0319 KA relative to UGCAUGU; that for B7, 0.0178 KA relative to UGCAUGU; that for B8, 0.0168 KA relative to UGCAUGU.
Turning to B9, the binding signal is 0.0216 KA relative to UGCAUGU.
The result for B10 reads 0.0307 KA relative to UGCAUGU; that for B11, 0.034 KA relative to UGCAUGU; that for B12, 0.0242 KA relative to UGCAUGU.
The result for B13 reads 0.0343 KA relative to UGCAUGU; that for B14, 0.0275 KA relative to UGCAUGU.
The result for B15 reads 0.0359 KA relative to UGCAUGU; that for B16, 0.0133 KA relative to UGCAUGU.
As for B17, the binding signal was 0.0014 KA relative to UGCAUGU.
The value for B18 was 0.0079 KA relative to UGCAUGU; that for B19 was 0.00465 KA relative to UGCAUGU; that for B20 was 0.00224 KA relative to UGCAUGU.
The value for B21 was 0.0056 KA relative to UGCAUGU.
The value for B22 was 0.0147 KA relative to UGCAUGU.
For the molecule B23, the binding signal is 0.0378 KA relative to UGCAUGU.
The result for B24 reads 0.0198 KA relative to UGCAUGU; that for B25, 0.0105 KA relative to UGCAUGU; that for B26, 0.0321 KA relative to UGCAUGU.
The value for B27 was 0.0261 KA relative to UGCAUGU; that for B28 was 0.0144 KA relative to UGCAUGU; that for B29 was 0.0127 KA relative to UGCAUGU.
With B30, the binding signal is 0.00942 KA relative to UGCAUGU.
The value for B31 was 0.0026 KA relative to UGCAUGU.
